# Screens as filed in PubChem.
# Compounds with a hit are over-represented: about 19% of the library has one in this group of screens.
# TDP1 cell CPT: qHTS for Inhibitors of human tyrosyl-DNA phosphodiesterase 1 (TDP1): qHTS in cells in presence of CPT | chicken DT40 Tdp1-/-;hTDP1 cells + 20 nM CPT, ATP luminescence, 48 h | Potency, µM (series often up to 46.2 µM), inactives show at the highest dose activity change, negative = growth inhibition, hits mostly inhibitors | 420,000 tested, 12% active; note: nearly all actives have a fitted effect of over 55% in size
#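 Cell growth measured by CellTiter-Glo luminescence after a minimum 48 h, 37 C compound exposure with 20 nM CPT in Tdp1-knockout DT40 cells stably expressing hTDP1, seeded 400/well; qHTS titration format.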
# RORg inh: qHTS for inhibitors of ROR gamma transcriptional activity; Nuclear receptor ROR-gamma (Mus musculus), P51450; Drosophila S2 Gal4-RORgamma UAS-luciferase reporter, 20 h; Potency, µM (top dose mostly 53.6 µM), without a hit: at the top dose activity change, negative = inhibition, hits mostly inhibitors; 310,000 tested, 5.4% active; note: nearly all actives have a fitted effect of over 60% in size
#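 Drosophila Schneider cells stably carrying a metallothionein-driven Gal4 DBD–ROR gamma fusion and a UAS-Photinus luciferase reporter were exposed to compound for 1 hr, then induced with copper sulfate (700 uM final) for 20 hr at ambient temperature before luminescence reading.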
# TDP1 cell noCPT: qHTS for Inhibitors of human tyrosyl-DNA phosphodiesterase 1 (TDP1): qHTS in cells in absence of CPT | DT40 Tdp1-/- hTDP1 cells, no CPT, ATP luminescence, 48 h | Potency, µM (highest dose often 46.2 µM), without a hit: at the highest dose activity change, negative = growth inhibition, hits mostly inhibitors | 420,000 tested, 15% active; note: nearly all actives have a fitted effect of over 55% in size
#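 A cellular qHTS used chicken DT40 cells lacking endogenous Tdp1 but carrying stably transfected human TDP1. Compounds were applied without camptothecin, and cell growth kinetics were judged by ATP-dependent luminescence after ≥48 hr.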
# TDP1 block: qHTS Assay for Inhibitors of Tyrosyl-DNA Phosphodiesterase (TDP1); Potency, µM (series often up to 130 µM), for the others: top-dose activity change, negative = inhibition, usual class: inhibitors; AID 485290, 2010; 350,000 tested, 0.28% active; recombinant TDP1, AlphaScreen DNA substrate cleavage; Tyrosyl-DNA phosphodiesterase 1 (Homo sapiens), Q9NUW8; note: nearly all actives have a fitted effect of over 40% in size
# Target sequence (Q9NUW8 whole entry, looked up): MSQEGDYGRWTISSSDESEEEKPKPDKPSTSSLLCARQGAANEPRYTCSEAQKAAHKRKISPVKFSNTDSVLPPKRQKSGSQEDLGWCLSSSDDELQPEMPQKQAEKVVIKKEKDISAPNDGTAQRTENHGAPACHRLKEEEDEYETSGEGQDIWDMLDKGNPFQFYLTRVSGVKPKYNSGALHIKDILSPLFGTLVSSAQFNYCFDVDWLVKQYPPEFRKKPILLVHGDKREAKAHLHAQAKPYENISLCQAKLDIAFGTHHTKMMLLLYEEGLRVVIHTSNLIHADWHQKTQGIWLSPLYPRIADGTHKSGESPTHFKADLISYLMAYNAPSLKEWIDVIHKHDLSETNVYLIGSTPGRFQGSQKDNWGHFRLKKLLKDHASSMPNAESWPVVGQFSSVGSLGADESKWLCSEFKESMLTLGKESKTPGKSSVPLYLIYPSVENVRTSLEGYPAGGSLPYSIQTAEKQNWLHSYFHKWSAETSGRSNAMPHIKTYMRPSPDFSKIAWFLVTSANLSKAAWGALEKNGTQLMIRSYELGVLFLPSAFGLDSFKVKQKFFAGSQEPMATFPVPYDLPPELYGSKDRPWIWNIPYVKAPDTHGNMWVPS
#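 Signal: AlphaScreen proximity between streptavidin donor and anti-FITC acceptor beads on intact substrate. Reaction: Tdp1 1 nM, substrate 15 nM final, 5 min RT after 15 min compound preincubation.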
# Gal4-VP16 FLuc: VP16 counterscreen qHTS for inhibitors of ROR gamma transcriptional activity | Drosophila S2 Gal4-VP16 UAS-luciferase, luminescence, 20 h | Potency, µM (highest dose often 53.6 µM), inactives show top-dose activity, negative = inhibition, usual class: inhibitors | 310,000 tested, 3.5% active | AID 2546, 2010;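 note: Gal4-VP16 expression switched on by copper sulfate through the metallothionein promoter; nearly all actives have a fitted effect of over 50% in size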
# Starred values were filed as active, the others as inactive; ? = inconclusive; . = not tested or not shown; [ ] = another dose, or the depositor's remark. Calls come from the whole dose curve; as a rule, active = well fitted curve in the direction sought with a large enough effect; inconclusive = small, poorly fitted or top-dose-only effect, or another doubt; inactive = no such curve, though single readings can be large; an effect the other way counts as inactive or inconclusive. % is set by controls: 0 for no effect and ±100 for the full control effect; potency is the fitted concentration of half-maximal effect.
SMILES,TDP1 cell CPT,RORg inh,TDP1 cell noCPT,TDP1 block,Gal4-VP16 FLuc
Cc1cccc(CSc2nc3c(sc4ccccc43)c(=O)n2CCC(=O)NC(C)C)c1,4.61µM*,.,11.6µM*,2.3%,.
Cc1cn(-c2cc(C(=O)Nc3ccc(C)c(NC(=O)C(=O)c4c[nH]c5ccccc45)c3)cc(C(F)(F)F)c2)cn1,8.2µM*,28.9%,7.31µM*,5.9%,-10.5%
Cc1ccc(NC(=O)Cn2c(=O)n(CCCCCC(=O)NCc3ccc(F)cc3)c(=O)c3sccc32)cc1C,?,.,6.51µM*,2.7%,.
Cc1ccc(NCc2nnc(SCC(=O)NCc3ccco3)n2CC2CCCO2)c(C)c1 (centres undefined),-15.8%,19.8%,-19.2%,4.8%,-1.2%
CCOC(=O)c1[nH]c(Cc2[nH]c(C(=O)OCC)c(C)c2CCC(=O)OC)c(CCC(=O)OC)c1C,?,17.4%,?,8.3%,3.1%
O=C(N/N=C/c1cccc2ccccc12)c1n[nH]c2c1CCCC2,4.61µM*,-43.9%,4.11µM*,-2.6%,0.6%
Nc1nc(Cl)cc(-c2ccccc2)n1,3.1%,-4.4%,-15.2%,4.8%,16.6%
COc1ccc(C(=O)c2cnc3ccccc3c2-c2ccccc2)cc1,-20.7%,-11.5%,?,5.8%,3.3%
Cc1ccc(C)c(NC(=O)c2nc(-c3ccccc3)n(-c3ccccc3)n2)c1,?,?,?,1.1%,13.2%
COc1ccc(NC(=O)c2oc3ccccc3c2CSC)cn1,-22.5%,27.6%,?,7.6%,24.8%
O=S(=O)(NCCS(=O)(=O)N1CCN(c2cccc(Cl)c2)CC1)c1ccc(F)cc1,-50.7%,.,20.6µM*,5.3%,.
c1cnc(NCCNc2ncccn2)nc1,3.0%,?,4.4%,-2.6%,-0.3%[0.365 µM]
Cc1cccc(Nc2cc(C)nc3ccccc23)c1,-0.7%,5.2%,?,1.5%,-5.1%
CCCOc1ccc(C(=O)Nc2ccc(NC(=O)c3ccccc3)c(Br)c2)cc1,14.6µM*,.,-70.8%,-0.4%[12.3 µM],.
C#Cc1cccc(Nc2nc(NCc3ccccc3OC)nc3ccsc23)c1,9.2µM*,.,9.2µM*,.,.
Cn1c(=O)c2c(nc(CN3CCOCC3)n2CC(=O)c2ccccc2)n(C)c1=O,-22.2%,.,?,.,.
Cc1ccsc1C(=O)OCC(=O)c1cc(C)n(C)c1C,-22.7%,.,?,0.6%,.
CC(C)C1C(=O)N(Cc2cn(CCC3OCCCO3)nn2)CCS(=O)(=O)N1Cc1ccc(-c2ccc(Cl)c(Cl)c2)cc1 (centres undefined),23.1µM*,.,18.4µM*,.,.
COC(=O)c1ccc(CSc2ccc3nnc(-c4ccc(OC)c(OC)c4)n3n2)o1,?,.,10.3µM*,.,.
COc1ccc(C(c2sc3ncnn3c2O)N2CC(C)OC(C)C2)cc1OC (centres undefined),-3.9%,?,-18.3%,2.6%,-8.4%
O=C(COC(=O)CNC(=O)c1ccc(Cl)cc1Cl)NNC(=O)c1ccccc1,-0.4%,.,15.3%,-0.4%,.
CCN(C(=O)Cn1c(C(=O)OC)cc2sccc21)c1cccc(C)c1,23.1µM*,.,?,1.0%,.
CCCN1CCN(C(=O)c2cc(COc3ccc4ncccc4c3)on2)CC1,23.1µM*,12.6µM*,9.2µM*,.,20µM*
COc1cc2c(cc1OC)CN(CCC(C)c1ccc(Cl)cc1)CC2 (centres undefined),14.6µM*,.,16.4µM*,.,.
CCCOc1ccc(C2c3c(oc4ccccc4c3=O)C(=O)N2c2ccc(C)cn2)cc1OCC (centres undefined),-5.0%,.,-13.6%,1.1%,.
SMILES,TDP1 cell CPT,RORg inh,TDP1 cell noCPT,TDP1 block,Gal4-VP16 FLuc
Brc1ccc(OCc2ccccc2)c(CNCc2ccncc2)c1,15.8µM*,?,?,7.3%,?
Cc1ccsc1/C=N/n1c(COc2ccccc2)n[nH]c1=S,10.7%,6.31µM*,-2.7%,0.6%,6.31µM*
COc1ccc(-n2c(C)cc(C(=O)Cn3nc(C(=O)O)c4ccccc4c3=O)c2C)cc1,?,22.3%,16.4µM*,-6.7%,0.7%
CCOC(=O)c1sc2nc(C)nc(N3CCN(c4ncccn4)CC3)c2c1C,?,-2.9%,14.6µM*,-5.5%,5.9%
CCn1c(C)[n+](Cc2ccccc2)c2ccc(Cl)cc21,10.3µM*,-0.6%,11.6µM*,1.2%,10.0%
S=c1[nH]nc(COc2ccccc2)n1/N=C/c1cccs1,13.2%,?,-3.2%,0.0%,7.08µM*
O=[N+]([O-])c1cc(C(F)(F)F)cc([N+](=O)[O-])c1NCCNC(=S)Nc1ccc(Cl)c(Cl)c1,?,?,20.6µM*,10.1%,?
C[n+]1ccc(C(c2c[nH]c3ccccc23)c2cc[n+](C)c3ccccc23)c2ccccc21,0.562µM*,.,0.562µM*,.,.
Cc1ccc(-c2nc(N)c3c(-c4ccc(C)cc4)nn(C(C)(C)C)c3n2)cc1,?,?,-29.7%,-3.1%,-3.6%
O=C(COc1ccc(/C=N/NC(=O)c2ccncc2)cc1)Nc1ccc([N+](=O)[O-])cc1,-13.4%,?,?,8.4%,6.6%
CCc1ccc(-n2c(=O)c3c4c(sc3n(Cc3cc(=O)n5c(C)cccc5n3)c2=O)CCC4)cc1,?,.,11.6µM*,-1.8%,.
Cc1ccc(S(=O)(=O)N(CC(=O)NCc2cccnc2)C2CCCCC2)cc1,-12.4%,20.4%,?,0.0%,8.9%
CCN(CC)C(=O)c1oc2ccc(S(=O)(=O)N3CCCCCC3)cc2c1C,?,33.3%,23.1µM*,4.5%,-13.4%
Cc1ccccc1NC(=O)c1ccccn1,?,2.0%,-0.4%,8.2%,28.7%
C[C@]12CC[C@@H]3c4ccc(O)cc4CC[C@H]3[C@@H]1C[C@@H](O)[C@@H]2O,?,-4.6%,-16.4%,-2.7%,-12.5%
CCN1CCCC1CNC(=O)c1cc(S(=O)(=O)CC)ccc1OC (centres undefined),-1.3%,.,10.3%,.,.
CN1CCc2c(sc3nc(SCC(=O)N4CCCCC4)n(-c4ccccc4)c(=O)c23)C1,?,1.4%,-25.6%,5.1%,1.2%
COc1ccc(CNC(=O)Nc2nc(C(N)Cc3ccc(F)cc3)cs2)cc1 (centres undefined),?,.,16.4µM*,.,.
CCOC(=O)c1c(N/N=C/c2cccnc2)n[nH]c1C,13µM*,-22.0%,13µM*,1.2%,?
COc1ccccc1-c1c(C(F)(F)F)oc2cc(OS(C)(=O)=O)ccc2c1=O,?,32.1%,?,-4.2%,?
CCOC(=O)c1[nH]c(C)c(C(=O)N2CCc3ccccc32)c1C,0.82µM*,-18.7%,0.92µM*,5.2%,0.2%
CCOC(=O)c1cc(C)n(CC2CCC(C(=O)Nc3ccccc3OC)CC2)c1C (centres undefined),18.4µM*,.,?,8.5%,.
